In PubChem BioAssay AID1645855 (Buhrlage Lab, Dana-Farber Cancer Institute and Novartis …, 2021) one finds inhibition data, which are given here for 55 compounds.

Structures are written as SMILES. In all, about 47,000 compounds went through this assay and about 3,100 (6.6%) were called active. Rule as the data show it: active = inhibition above about 30%; inactive = the rest. Many of the other results were omitted from the sample, so actives are more common in it than they were.

Ubiquitin carboxyl-terminal hydrolase 17-like protein 5 (Homo sapiens), sequence (A8MUK1 whole entry, looked up): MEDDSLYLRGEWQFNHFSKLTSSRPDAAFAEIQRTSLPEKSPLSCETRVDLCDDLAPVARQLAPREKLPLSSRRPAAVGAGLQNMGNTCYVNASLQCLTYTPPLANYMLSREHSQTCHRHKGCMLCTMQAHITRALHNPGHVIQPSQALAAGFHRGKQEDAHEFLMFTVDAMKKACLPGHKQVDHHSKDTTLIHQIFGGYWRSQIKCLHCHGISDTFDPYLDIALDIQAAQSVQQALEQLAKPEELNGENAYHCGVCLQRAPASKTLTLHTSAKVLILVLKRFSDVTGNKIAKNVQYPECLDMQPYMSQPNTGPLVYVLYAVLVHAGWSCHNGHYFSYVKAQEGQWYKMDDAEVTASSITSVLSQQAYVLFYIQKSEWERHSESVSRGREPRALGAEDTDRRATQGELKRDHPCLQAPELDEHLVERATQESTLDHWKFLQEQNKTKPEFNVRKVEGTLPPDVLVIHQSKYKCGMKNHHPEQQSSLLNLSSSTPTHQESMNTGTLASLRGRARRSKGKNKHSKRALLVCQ

The assay concerns the target Ubiquitin carboxyl-terminal hydrolase 17-like protein 5 (Homo sapiens) (UniProt A8MUK1). The experiment in a line: blocks human USP17 ubiquitin-rhodamine cleavage (AID 1645855). To be noted: purified USP17, Ub-rhodamine cleavage fluorescence, 3 h; at 50 µM; hits give high values.
Turning to `COc1cccc(NS(=O)(=O)c2ccc(-c3coc(C)n3)cc2)c1`, the inhibition (usually the change of the read-out against control, counted positive when it falls) was 0.103% (inactive).

As for `CC(=O)Nc1cccnc1-c1ccc(C(=O)Nc2ccc(C)c(C)c2)cc1`, the inhibition is 6.52% (inactive).

As to `O=C(O)COc1ccccc1C(c1c[nH]c2ccccc12)c1c[nH]c2ccccc12`, the inhibition is -15.6% (inactive).

In the case of `Cn1c(CCN2CCCC2)nc2cc(NC(=O)c3cccc([N+](=O)[O-])c3)ccc21`, the inhibition was 16.8% (inactive).

Regarding `Cc1nn(-c2ccccc2)c(C)c1S(=O)(=O)N1CCN(c2ccccn2)CC1`, the inhibition is -17.2% (inactive).

Turning to `CC(C)CCNC(=O)C1(C)Cn2c(cc3ccccc32)C(=O)N1Cc1ccccc1F` (stereo not given), the inhibition was -0.678% (inactive).

Turning to `CCc1nnc(NC(=O)C2CCN(C(=O)c3ccc(F)cc3)CC2)s1`, the inhibition is 5.9% (inactive).

As to `COc1cccc(-n2nnc(-c3nnc(-c4ccccc4)o3)c2C)c1`, the inhibition is 54.7% (active).

Consider `CC(C)(C)c1nn(-c2ccccc2)c2[nH]c(=O)c(CNCCc3ccccc3)cc12`, for which the inhibition is 31.9% (active).

Turning to `Cc1c(CC(=O)NCC(=O)O)c(=O)oc2c(C)c(O)ccc12`, the inhibition is -3.52% (inactive).

Consider `Cc1nn(-c2ccc(F)cc2F)c2c1C(C(=O)c1cc3ccccc3o1)CC(=O)N2` (stereo not given), for which the inhibition was 31.3% (active).

On to `COc1cccc(C(=O)N2CCN(c3nc(-c4ccc(Cl)cc4)no3)CC2)c1OC`, for which the inhibition is 8.11% (inactive).

In the case of `CN1CCN(S(=O)(=O)c2cccc(C(=O)Nc3cccc(S(N)(=O)=O)c3)c2)CC1`, the inhibition is -6.3% (inactive).

With `COC(=O)c1cccc(Nc2c(-c3ccccc3)nc3cnc(Br)cn23)c1`, the inhibition is -68.2% (inactive).

As for `COc1ccc(C(=O)CC(c2ccc(Cl)cc2)S(=O)(=O)c2ccccc2)cc1` (stereo not given), the inhibition is 4.59% (inactive).

As for `COc1ccc2c(Sc3ccccc3)c(C(=O)NCc3ccc4c(c3)OCO4)[nH]c2c1`, the inhibition is -5.49% (inactive).

In the case of `CC(=O)N[C@@]12CN(C)CC[C@@H]1[C@@H](c1ccccc1)N(CC(=O)Nc1ccc(F)cc1)C2`, the inhibition was -2.8% (inactive).

Consider `CN(C)C(=O)c1cccnc1-c1nc2ccccc2s1`, for which the inhibition was 9.06% (inactive).

In the case of `O=C(NCc1ccco1)c1ccc2c(=O)nc3c(-c4ccc(F)cc4)n[nH]n3c2c1`, the inhibition was 11.8% (inactive).

With `Cc1ccc(NC(=O)Cc2sc(Nc3ccc(C)cc3)nc2O)cc1`, the inhibition is 58.2% (active).

In the case of `Cc1c(C(=O)NC2CCCCC2)oc2ccccc12`, the inhibition was 0.0641% (inactive).

For the compound `Cc1ccc(NC(=O)NCc2nnnn2-c2ccccc2)cc1C`, the inhibition is -3.49% (inactive).

For the compound `COc1ccccc1-c1nc(-c2ccc(-n3cccn3)nc2)no1`, the inhibition is 2.48% (inactive).

With `O=C(Nc1ccc2c(c1)OCO2)c1sc2cc(Cl)ccc2c1Cl`, the inhibition is -7.31% (inactive).

With `CCOc1nc(-c2ccc(Cl)cc2Cl)nc2ccccc12`, the inhibition is 9.99% (inactive).

For `COc1ccccc1CC(=O)N1C[C@@H]2C[C@H]1C[C@@H]2NC(=O)c1ccccc1`, the inhibition was 15.2% (inactive).

As for `COc1ccc(Cl)cc1NC(C)c1nc2sc(C)c(C)c2c(=O)[nH]1` (stereo not given), the inhibition was -21.9% (inactive).

In the case of `COc1ccccc1C(=O)Nc1cccn2nc(C3CCC3)nc12`, the inhibition is 2.42% (inactive).

Consider `CCCCc1nc2sc3c(SCC(=O)NCc4ccccc4)ncnc3c2c2c1CCC2`, for which the inhibition is 44.6% (active).

Regarding `Cc1ccnc(Nc2nc(-c3ccccc3)c3cc(Cl)ccc3n2)n1`, the inhibition was 91.1% (active).

For the compound `COc1cc(NC(=O)c2noc3c2CCc2sccc2-3)cc(OC)c1`, the inhibition is 48.3% (active).

Regarding `O=C(Nc1c(C(=O)N2CCOCC2)oc2ccccc12)c1ccccc1F`, the inhibition was -1.41% (inactive).

`Cc1nc(Nc2ncccn2)cc(C2CCCN2S(C)(=O)=O)n1` (stereo not given): the inhibition is 0.142% (inactive).

Take `CC(C)(C)n1nc(C2CC2)c(Br)c1NC(=O)c1ccccc1F`: the inhibition is 93.7% (active).

Regarding `O=C(Cc1ccccc1)N1CCN(c2ccc(N3CCCC3)nn2)CC1`, the inhibition was 15% (inactive).

Regarding `Cc1cccc(-c2nnc3ccc(N4CCC(C(=O)NC(C)Cc5ccco5)CC4)nn23)c1` (stereo not given), the inhibition was 48.5% (active).

For `O=C(Nc1ccc2sc(NC(=O)C3CCCCC3)nc2c1)NC1CCCC1`, the inhibition is 20.6% (inactive).

On to `O=C(CN1CC(=O)c2ccccc2S1(=O)=O)Nc1ccccc1`, for which the inhibition was -5.61% (inactive).

On to `COc1ccccc1CNC(=O)c1ccc2c(c1)CCN2C(=O)C1CC1`, for which the inhibition was -10.3% (inactive).

On to `COc1ccc(CC(=O)Nc2ccc3c(c2)CCC3)cc1S(=O)(=O)N1CCOCC1`, for which the inhibition is -13.3% (inactive).

Take `Cc1cc(NC(=O)COC(=O)c2cccc(C)c2O)ccc1Br`: the inhibition was 37% (active).

Regarding `O=C(Nc1ccccc1-c1nc2ccccc2[nH]1)c1cc(S(=O)(=O)N2CCOCC2)c(Cl)cc1Cl`, the inhibition is -21.9% (inactive).

In the case of `COC(=O)c1cc2c(ccn2C)n1CC(=O)N1CCN(Cc2ccc3c(c2)OCO3)CC1`, the inhibition is -63.5% (inactive).

On to `CC(NC(=O)CN1C(=O)C2CCCN2C(=O)c2ccc(F)cc21)c1ccccc1` (stereo not given), for which the inhibition was -12.4% (inactive).

On to `Cc1nc(C2CCN(S(C)(=O)=O)CC2)nc2c1CCC(=O)N2CC(C)C`, for which the inhibition was -7.01% (inactive).

For the compound `COc1ccccc1CNC(=O)c1ccc(-n2nc(C)c3c2CCCC3=O)cc1`, the inhibition is -3.98% (inactive).

With `COCCCN1CC(=O)N2C(c3cccc([N+](=O)[O-])c3)c3[nH]c4ccccc4c3C[C@@H]2C1=O` (stereo not given in full), the inhibition was -12.6% (inactive).

For `CC(=O)NC(Cc1ccccc1C)C(=O)NC1CCN(C(=O)Nc2cccc(C)c2)CC1` (stereo not given), the inhibition was 1.56% (inactive).

`Cc1ccc(-c2nnc(NC(=O)C(c3ccccc3)c3ccccc3)o2)c(C)c1`: the inhibition was 2.51% (inactive).

Take `O=C(Nc1ccccc1F)C1CCCN(c2nnc3ccccn23)C1` (stereo not given): the inhibition was 4.67% (inactive).

`Cc1cc(C(=O)Nc2cccc(F)c2)cc2c1N(C)S(=O)(=O)c1ccccc1-2`: the inhibition was 5.77% (inactive).

Regarding `Cc1nn(C)cc1C(=O)Nc1cnn(C)c1C(N)=O`, the inhibition was 5.15% (inactive).

For the compound `Cc1nn(-c2ccccc2)c2c1c(C)c(CCC(=O)N1CCN(c3ccc(F)cc3)CC1)c(=O)n2C`, the inhibition is 5.08% (inactive).

`COc1cc(Cn2cnc3c([nH]c4ccc(Br)cc43)c2=O)cc(OC)c1`: the inhibition was 26% (inactive).

On to `O=C(Nc1ccc(F)cc1)C1CCCN(C(=O)c2cc(-c3ccccn3)n[nH]2)C1` (stereo not given), for which the inhibition is -40% (inactive).
